Measurements published in PubChem BioAssay (NCATS).
Results filed as inconclusive are left out. The source made the active and inactive calls. Unless noted, calls follow the shape of the dose curve; as a rule, active = well fitted inhibition curve with a large enough effect; inconclusive = small, poorly fitted or top-dose-only effect; inactive = flat fitted curve, though single readings scatter.

Experiments:
[1] = S16 Schwann cell PMP22 intronic element beta-lactamase assay (AID 624044; calls by dose curve; also: nearly all actives have a fitted effect of over 15% in size)
In short: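 Rat S16 Schwann cells with beta-Lac driven by a PMP22 intronic element, compound-treated 24 h at 37 °C. LiveBLAzer FRET B/G read: 460 nm normalized to potassium clavulanate vs DMSO; 535 nm FRET as viability; concentration-effect curves classified.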

[2] = system: ATS189; test: qHTS profiling for inhibitors of Plasmodium falciparum proliferation (AID 504749); also: nearly all actives have a fitted effect of over 60% in size; also: potency is read from the fitted curve at half-maximal effect; conditions: P. falciparum in erythrocytes, SYBR Green DNA, 72 h; series mostly up to 12.8 µM
In short: (§1)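 Readout was DNA-dye fluorescence from lysed cultures, ex 485/em 535 nm. Parasitized red cells had grown 72 h with compound; data scaled between 0.29 uM artemisinin and DMSO wells and corrected using vehicle-only plates.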

[3] = system: ATS95; test: as above; conditions: P. falciparum in erythrocytes, SYBR Green DNA, 72 h; series mostly up to 12.8 µM
In short: as §1

[4] = system: CP201; test: as above; conditions: P. falciparum in erythrocytes, SYBR Green DNA, 72 h; series mostly up to 12.8 µM
In short: as §1

[5] = system: CP262; test: as above; conditions: P. falciparum in erythrocytes, SYBR Green DNA, 72 h; series mostly up to 12.8 µM
In short: as §1

[6] = system: CP268; test: as above; conditions: P. falciparum in erythrocytes, SYBR Green DNA, 72 h; series mostly up to 12.8 µM
In short: as §1

[7] = system: CP269; test: as above; conditions: P. falciparum in erythrocytes, SYBR Green DNA, 72 h; series mostly up to 12.8 µM
In short: as §1

[8] = system: CP286; test: as above; conditions: P. falciparum in erythrocytes, SYBR Green DNA, 72 h; series mostly up to 12.8 µM
In short: as §1

[9] = system: CP305; test: as above; conditions: P. falciparum in erythrocytes, SYBR Green DNA, 72 h; series mostly up to 12.8 µM
In short: as §1

[10] = system: CP315; test: as above; conditions: P. falciparum in erythrocytes, SYBR Green DNA, 72 h; series mostly up to 12.8 µM
In short: as §1

[11] = system: DIV17; test: as above; conditions: P. falciparum in erythrocytes, SYBR Green DNA, 72 h; series mostly up to 12.8 µM
In short: as §1

[12] = system: PAD; test: as above; conditions: P. falciparum in erythrocytes, SYBR Green DNA, 72 h; series mostly up to 12.8 µM
In short: as §1

[13] = system: TAB109; test: as above; conditions: P. falciparum in erythrocytes, SYBR Green DNA, 72 h; series mostly up to 12.8 µM
In short: as §1

[14] = system: TAB113; test: as above; conditions: P. falciparum in erythrocytes, SYBR Green DNA, 72 h; series mostly up to 12.8 µM
In short: as §1

[15] = system: TAB165; test: as above; conditions: P. falciparum in erythrocytes, SYBR Green DNA, 72 h; series mostly up to 12.8 µM
In short: as §1

[16] = system: CP247; test: as above; conditions: P. falciparum in erythrocytes, SYBR Green DNA, 72 h; series mostly up to 12.8 µM
In short: as §1

[17] = system: CP260; test: as above; conditions: P. falciparum in erythrocytes, SYBR Green DNA, 72 h; series mostly up to 12.8 µM
In short: as §1

[18] = system: CP297; test: as above; conditions: P. falciparum in erythrocytes, SYBR Green DNA, 72 h; series mostly up to 12.8 µM
In short: as §1

[19] = system: Dd2; test: as above; conditions: P. falciparum in erythrocytes, SYBR Green DNA, 72 h; series mostly up to 12.8 µM
In short: as §1

[20] = system: GB4; test: as above; conditions: P. falciparum in erythrocytes, SYBR Green DNA, 72 h; series mostly up to 12.8 µM
In short: as §1

Measured: Potency

CN(C)CCOC(=O)[C@@H](c1ccccc1)C1(O)CCCC1
not listed: [16] | [17] | [18] | [19] | [20]
inactive: all other assays above

CC(=O)O[C@H]1C[C@@]2(C)[C@H](C[C@@H](O)[C@H]3[C@@]4(C)CC[C@@H](O)[C@@H](C)[C@H]4CC[C@@]32C)C1=C(CCC=C(C)C)C(=O)O
not listed: [11]
inactive: all other assays above

COc1cc2nc(N3CCN(C(=O)[C@@H]4COc5ccccc5O4)CC3)nc(N)c2cc1OC
inactive: [1] | [2] | [4] | [6] | [9] | [10]
active: [11] 6.75 µM

NCc1ccccc1CC(=O)N[C@@H]1C(=O)N2C(C(=O)O)=C(CSc3nnnn3CC(=O)O)CS[C@@H]12
inactive: all assays above

C[C@@H]1O[C@H](O[C@@H]2\C=C/C=C\C=C/C=C\C[C@H](C)OC(=O)/C=C\[C@H]3O[C@@H]3C[C@H](O)C[C@]3(O)C[C@@H](O)[C@@H](C(=O)O)[C@H](C2)O3)[C@@H](O)[C@H](N)[C@@H]1O (stereo in doubt)
not listed: [6]
inactive: all other assays above

CC(C)(C)NC(=O)[C@@H]1CC[C@@H]2[C@@H]3CC[C@@H]4NC(=O)C=C[C@@]4(C)[C@H]3CC[C@]21C
inactive: all assays above

COc1ccc(OC)c([C@H](O)CNC(=O)CN)c1
not listed: [1]
inactive: all other assays above

Cn1nnnc1SCC1=C(C(=O)O)N2C(=O)[C@@H](NC(=O)[C@@H](O)c3ccccc3)[C@@H]2SC1
inactive: all assays above

Cc1onc(-c2ccccc2Cl)c1C(=O)N[C@H]1C(=O)N2[C@H]1SC(C)(C)[C@H]2C(=O)O
inactive: all assays above

CCN[C@@H]1CN(CCCOC)S(=O)(=O)c2sc(S(N)(=O)=O)cc21
inactive: all assays above
